Results on ten compounds are retold here after PMC7826789 (International Journal of Molecular Sciences, 2021).

Some test systems named below: EIF2AK1; EPHA1; EPHA2; EPHA3; EPHA4; EPHA5; EPHA6; EPHA7; EPHA8; EPHB1; EPHB2; EPHB3; EPHB4; EPHB6; ERBB2; ERBB3; ERBB4.
Conditions in all cases: Compound Concentration (nM):1000
The next assay has as its system T1, ERK1.
T1 construct: gene MAPK3

The test system of the next assay is T2, ERK2.
T2 construct: gene MAPK1

A further assay concerns T3, ERK3.
T3 construct: gene MAPK6

SMILES strings stand for the structures.
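Further: KINOMEscan scanMAX binding as percent activity remaining versus control; lower means stronger binding.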

With `Cl.O=C(Nc1ccc(Oc2ccc3[nH]c(NC(=O)c4ccco4)nc3c2)cc1)Nc1cc(C(F)(F)F)ccc1F` [GW683134A], the “Percent Control” value was 100% with EIF2AK1; 20% with EPHA1; 15% in the assay with EPHA2; 58% with EPHA3; 14% in the assay on EPHA4; 53% with EPHA5. The “Percent Control” value is 35% in the assay with EPHA6; 17% in the assay on EPHA7; 1.1% with EPHA8; 39% in the assay with EPHB1; 31% with EPHB2; 99% in the assay on EPHB3. Also, the “Percent Control” value in the assay on EPHB4 is 87%; with EPHB6, 3.2%; in the assay on ERBB2, 79%; in the assay on ERBB3, 77%; in the assay with ERBB4 it was 100%; in the assay on ERK1, 100%. The “Percent Control” value in the assay on ERK2 came out at 100%; with ERK3, 90%.
For `Cl.O=C(O[C@H]1CN[C@H](C#Cc2cc3ncnc(Nc4ccc5c(cnn5Cc5ccccc5)c4)c3s2)C1)N1CCOCC1` [GSK200398A], the “Percent Control” value in the assay with EIF2AK1 is 100%; with EPHA1, 87%; in the assay with EPHA2, 96%; in the assay on EPHA3, 94%; with EPHA4, 96%; in the assay on EPHA5, 100%. The “Percent Control” value is 95% in the assay on EPHA6; 100% in the assay on EPHA7; 100% with EPHA8; 100% with EPHB1; 100% in the assay on EPHB2; 100% in the assay with EPHB3. The “Percent Control” value with EPHB4 was 96%; with EPHB6, 100%; in the assay with ERBB2, 0%; in the assay with ERBB3, 10%; in the assay with ERBB4, 0%; with ERK1 it was 100%. Moreover, the “Percent Control” value in the assay on ERK2 and with ERK3 was 100% each time.
Consider `COc1cc2ncnc(Nc3ccc4c(cnn4Cc4ccccc4)c3)c2cc1OC.Cl` [GW282449A], for which the “Percent Control” value in the assay with EIF2AK1, in the assay with EPHA1, with EPHA2, in the assay with EPHA3, in the assay with EPHA4 and with EPHA5 was 100% in each case. The “Percent Control” value with EPHA6, in the assay with EPHA7, in the assay on EPHA8, in the assay with EPHB1, in the assay with EPHB2 and with EPHB3 was 100% throughout. Further, the “Percent Control” value in the assay on EPHB4 is 100%; in the assay on EPHB6 it was 12%; in the assay with ERBB2, 0%; in the assay with ERBB3 it was 0%; in the assay with ERBB4 it was 0%; with ERK1, 100%. Further, the “Percent Control” value in the assay on ERK2 and with ERK3 was 100% throughout.
Consider `COc1cc(N2CCN(C(C)C)CC2)ccc1Nc1nc(Nc2ccc(F)cc2C(=O)NC[C@@H](O)CO)c2cc[nH]c2n1` [GSK1392956A], for which the “Percent Control” value came out at 100% in the assay with EIF2AK1; 91% in the assay with EPHA1; 94% in the assay on EPHA2; 70% with EPHA3; 100% with EPHA4; 100% in the assay with EPHA5. The “Percent Control” value worked out at 72% with EPHA6; 100% in the assay with EPHA7; 100% with EPHA8; 100% in the assay on EPHB1; 100% in the assay on EPHB2; 69% with EPHB3. The “Percent Control” value in the assay on EPHB4 was 81%; with EPHB6, 93%; with ERBB2, 85%; in the assay with ERBB3 it was 50%; in the assay on ERBB4, 73%; in the assay on ERK1, 100%. In addition, the “Percent Control” value turned out to be 99% with ERK2 and 66% in the assay on ERK3.
As for `CN1CCN(C(=O)c2ccc(NC(=O)Nc3ccc(N(C)c4ccnc(Nc5ccc(CS(C)(=O)=O)cc5)n4)cc3)cc2)CC1.Cl` [GW830263A], the “Percent Control” value with EIF2AK1 amounted to 100%; with EPHA1, 56%; with EPHA2, 85%; in the assay on EPHA3, 79%; in the assay with EPHA4 it was 85%; in the assay on EPHA5 it was 99%. Further, the “Percent Control” value was 76% in the assay on EPHA6; 92% in the assay with EPHA7; 89% with EPHA8; 87% in the assay with EPHB1; 76% with EPHB2; 100% with EPHB3. Moreover, the “Percent Control” value is 85% in the assay with EPHB4; 4.3% in the assay on EPHB6; 100% with ERBB2; 85% in the assay on ERBB3; 77% with ERBB4; 100% with ERK1. Further, the “Percent Control” value with ERK2 and in the assay on ERK3 was 100% in each case.
On to `C/C(Nc1ccc(S(N)(=O)=O)cc1)=C1/C(=O)Nc2ccccc21` [GW335962X], for which the “Percent Control” value in the assay with EIF2AK1 is 100%; with EPHA1, 100%; in the assay with EPHA2, 98%; in the assay on EPHA3, 100%; with EPHA4 it was 92%; in the assay with EPHA5 it was 100%. The “Percent Control” value was 85% in the assay on EPHA6; 100% in the assay on EPHA7; 100% in the assay with EPHA8; 100% in the assay with EPHB1; 100% with EPHB2; 89% in the assay on EPHB3. For the same compound, the “Percent Control” value with EPHB4 is 86%; in the assay with EPHB6 it was 93%; in the assay on ERBB2, 100%; in the assay with ERBB3, 74%; in the assay with ERBB4, 100%; in the assay on ERK1, 91%. Also, the “Percent Control” value in the assay with ERK2 was determined as 100%; in the assay on ERK3, 93%.
Regarding `COc1ccccc1-c1cc(/C=C2\C(=O)Nc3ncc(Br)cc32)cc(Br)c1O` [GW442130X], the “Percent Control” value in the assay on EIF2AK1 amounted to 100%; in the assay with EPHA1, 100%; in the assay with EPHA2, 100%; in the assay on EPHA3 it was 98%; in the assay with EPHA4 it was 100%; in the assay on EPHA5, 100%. Moreover, the “Percent Control” value in the assay on EPHA6, in the assay on EPHA7, in the assay on EPHA8, in the assay on EPHB1, in the assay on EPHB2 and with EPHB3 was 100% each time. In addition, the “Percent Control” value was 100% in the assay with EPHB4; 42% in the assay with EPHB6; 100% in the assay with ERBB2; 95% in the assay with ERBB3; 100% with ERBB4; 87% in the assay with ERK1. In addition, the “Percent Control” value in the assay on ERK2 and in the assay on ERK3 was 100% in each case.
`COc1cc(/C=N/Nc2ncnc3[nH]ncc23)ccc1O` [GW578748X]: the “Percent Control” value in the assay on EIF2AK1 is listed as 100%; in the assay with EPHA1, 92%; in the assay with EPHA2, 96%; in the assay on EPHA3, 58%; with EPHA4, 74%; in the assay on EPHA5 it was 90%. Moreover, the “Percent Control” value in the assay with EPHA6, in the assay with EPHA7, in the assay with EPHA8, in the assay with EPHB1, with EPHB2 and with EPHB3 was 100% in each case. In addition, the “Percent Control” value with EPHB4 is 100%; with EPHB6, 1.6%; in the assay on ERBB2 it was 57%; in the assay on ERBB3, 64%; in the assay on ERBB4, 100%; in the assay on ERK1 it was 100%. Moreover, the “Percent Control” value in the assay on ERK2 stood at 100%; in the assay with ERK3 it was 57%.
With `COc1ccc(COc2ccc(Cc3cnc(N)nc3N)cc2OC)cc1` [GW632580X], the “Percent Control” value is 100% with EIF2AK1; 97% in the assay on EPHA1; 100% in the assay on EPHA2; 100% with EPHA3; 99% with EPHA4; 93% in the assay on EPHA5. The “Percent Control” value in the assay with EPHA6 stood at 98%; in the assay on EPHA7, 100%; with EPHA8, 90%; in the assay with EPHB1 it was 90%; in the assay on EPHB2, 81%; in the assay with EPHB3, 73%. Further, the “Percent Control” value is 92% in the assay on EPHB4; 100% in the assay on EPHB6; 94% in the assay on ERBB2; 85% with ERBB3; 100% with ERBB4; 95% in the assay with ERK1. Also, the “Percent Control” value is 92% with ERK2 and 87% with ERK3.
For `COc1cc(C=NNc2ncnc3c2cnn3-c2ccccc2)ccc1O` [GW513184X], the “Percent Control” value stood at 100% with EIF2AK1; 100% in the assay with EPHA1; 100% in the assay with EPHA2; 100% in the assay on EPHA3; 100% in the assay on EPHA4; 83% with EPHA5. Further, the “Percent Control” value worked out at 100% in the assay with EPHA6; 90% in the assay with EPHA7; 94% with EPHA8; 99% with EPHB1; 93% with EPHB2; 100% with EPHB3. In addition, the “Percent Control” value in the assay with EPHB4 is 100%; with EPHB6, 3.9%; in the assay with ERBB2, 81%; in the assay on ERBB3, 66%; in the assay with ERBB4, 100%; with ERK1 it was 100%. Also, the “Percent Control” value is on record as 82% in the assay on ERK2 and 15% in the assay on ERK3.
